A number with no mark means an inactive call. The source made the active and inactive calls.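 Rule for the calls, unless noted: active = compounds that lower survival of HCT116 colon cancer cells in the luminescence readout, no numeric limit stated; inactive = the rest.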
Columns and labels:
[1] = stimulators of insulin release from INS-1E, primary screen, cell-based, 5 mM glucose, NPC library (AID 1117329;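 active = compound raises insulin release from rat beta cells at 5 mM glucose, no numeric limit stated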; note: reference of the scale not given here); details: rat INS-1E insulin secretion, at 10 µM, hits give high values
[2] = growth inhibition of GSK3B-pretreated HCT116 cells – cell-based, CellTiter-Glo, 0.2 to 20 µM (AID 1117336;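 active = compounds lowering colon cancer cell viability after pretreatment blocking the GSK3B kinase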); details: HCT116 viability after GSK3B inhibitor, at 20 µM, hits give high values
[3] = inhibition of endothelial tube formation, primary screen, imaging, VEGF stimulated, CD31 staining, tube area, NPC library (AID 1117340;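 active = compound that reduces growth-factor-driven endothelial tube area in a mixed cell culture, no cutoff stated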); details: VEGF-stimulated ADSC/ECFC co-culture, at 10 µM, hits give high values
[4] = glucagon-like peptide 1 release enhancers, primary assay, NCI-H716 cell line, NPC library (AID 1117341;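 active = compound raises GLP1 secretion from the human gut endocrine cells, with no numeric limit stated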; note: reference of the scale not given here); details: NCI-H716 cells, at 10 µM, hits give high values
[5] = HCT116 colon cancer cell growth inhibition, primary screen, CellTiter-Glo luminescence, NPC library (AID 1117342); details: at 20 µM (top of the series)
[6] = CellTiter-Glo luminescent readout of SW480 viability loss, NPC library primary (AID 1117343;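 active = compounds that lower viability of the colon cancer cells in the luminescence readout, with no numeric limit stated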); details: CellTiter-Glo luminescence; at 20 µM (top of the series)
[7] = decreased DLD-1 cellular survival, CellTiter-Glo luminescent readout, NPC compound collection, primary HTS (AID 1117346;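 active = compounds that lower survival of DLD-1 colon cancer cells in the luminescence readout, no cutoff given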); details: DLD-1 viability, CellTiter-Glo luminescence; at 20 µM (top of the series)
[8] = target: 6-phosphogluconate dehydrogenase, decarboxylating (Homo sapiens) (UniProt P52209); assay: 6PGD enzyme inhibitors, primary screen, biochemical, human, recombinant enzyme, NADPH absorbance (AID 1159550;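 active = at least 20% inhibition of 6-phosphogluconate dehydrogenase activity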); details: recombinant 6PGD, NADPH absorbance 341 nm; at 10 µM; hits give high values
6-phosphogluconate dehydrogenase, decarboxylating (Homo sapiens), sequence (P52209 whole entry, looked up): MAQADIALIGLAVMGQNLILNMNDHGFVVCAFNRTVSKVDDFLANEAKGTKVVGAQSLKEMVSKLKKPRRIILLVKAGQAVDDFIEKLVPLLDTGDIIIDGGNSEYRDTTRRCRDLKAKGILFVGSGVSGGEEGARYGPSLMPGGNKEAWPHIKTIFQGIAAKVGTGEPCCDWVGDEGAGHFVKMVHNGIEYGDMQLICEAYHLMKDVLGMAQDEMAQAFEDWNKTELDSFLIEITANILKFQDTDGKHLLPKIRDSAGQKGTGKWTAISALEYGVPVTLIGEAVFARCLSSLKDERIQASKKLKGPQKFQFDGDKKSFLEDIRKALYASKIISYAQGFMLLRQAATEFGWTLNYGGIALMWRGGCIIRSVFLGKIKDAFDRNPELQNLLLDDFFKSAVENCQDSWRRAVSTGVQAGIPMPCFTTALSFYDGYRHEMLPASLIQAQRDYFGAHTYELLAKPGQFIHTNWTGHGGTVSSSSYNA

Oc1ccc(Cl)cc1Cc1cc(Cl)ccc1O
insulin secretion stimulation [1]: -0.9%
viability decrease [2]: 100% (active)
tube area decrease [3]: 109% (active)
GLP1 secretion stimulation [4]: 30.9% (active)
inhibition of viability [5]: 102% (active)
viability decrease (inhibition) [6]: -50.4% (active)
viability decrease (inhibition) [7]: 105% (active)
inhibition [8]: -8.92%

C[C@@H]1C[C@H]2[C@@H]3C[C@H](F)C4=CC(=O)C(Cl)=C[C@]4(C)[C@@]3(F)[C@@H](O)C[C@]2(C)[C@@]1(O)C(=O)CO
insulin secretion stimulation [1]: -0.6%
viability decrease [2]: 6.2%
tube area decrease [3]: -1.8%
GLP1 secretion stimulation [4]: 4.6%
inhibition of viability [5]: 33.1%
viability decrease (inhibition) [6]: 12%
viability decrease (inhibition) [7]: 8.3%

CN(C)C(=O)Nc1ccc(Cl)c(Cl)c1
insulin secretion stimulation [1]: -2.3%
viability decrease [2]: -3.75%
tube area decrease [3]: -17.1%
GLP1 secretion stimulation [4]: -0.7%
inhibition of viability [5]: -2.8%
viability decrease (inhibition) [6]: 11.2%
viability decrease (inhibition) [7]: 13.6%
inhibition [8]: -8.44%

CC(=O)Nc1ccc(OCC(O)CNC(C)C)cc1 (stereo not given)
insulin secretion stimulation [1]: 5.6%
viability decrease [2]: 4.2%
tube area decrease [3]: -0.3%
GLP1 secretion stimulation [4]: -1.9%
inhibition of viability [5]: 11.1%
viability decrease (inhibition) [6]: 26.9%
viability decrease (inhibition) [7]: 42%
inhibition [8]: 2.72%

CC(=O)OCC(=O)[C@H]1CC[C@H]2[C@@H]3CCC4=CC(=O)CC[C@]4(C)[C@H]3CC[C@]12C
insulin secretion stimulation [1]: 0.3%
viability decrease [2]: 0.8%
tube area decrease [3]: -2.5%
GLP1 secretion stimulation [4]: -0.6%
inhibition of viability [5]: 34.5%
viability decrease (inhibition) [6]: 1.2%
viability decrease (inhibition) [7]: -9.6%
inhibition [8]: 2.51%

O=C(CCCCC(=O)Nc1c(I)cc(I)c(C(=O)O)c1I)Nc1c(I)cc(I)c(C(=O)O)c1I
insulin secretion stimulation [1]: -1.2%
viability decrease [2]: -15.2%
tube area decrease [3]: 5.5%
GLP1 secretion stimulation [4]: -3.5%
inhibition of viability [5]: -1.4%
viability decrease (inhibition) [6]: 7.4%
viability decrease (inhibition) [7]: -2.6%
inhibition [8]: 15.2%

Cc1cc2nc3c(=O)[nH]c(=O)nc-3n(C[C@H](O)[C@H](O)[C@H](O)CO)c2cc1C
insulin secretion stimulation [1]: 0.9%
viability decrease [2]: -45.7%
tube area decrease [3]: 36.1%
GLP1 secretion stimulation [4]: -0.4%
inhibition of viability [5]: 0.1%
viability decrease (inhibition) [6]: 11.1%
viability decrease (inhibition) [7]: -5.4%
inhibition [8]: -2.13%

O=c1[nH]cnc2c1ncn2[C@@H]1O[C@H](CO)[C@@H](O)[C@H]1O
insulin secretion stimulation [1]: -0.1%
viability decrease [2]: -12.4%
tube area decrease [3]: 2.1%
GLP1 secretion stimulation [4]: 0.9%
inhibition of viability [5]: -0.1%
viability decrease (inhibition) [6]: -39.7%
viability decrease (inhibition) [7]: -12.5%
inhibition [8]: -10.6%

Nc1c2c(nc3ccccc13)CCCC2O (stereo not given)
insulin secretion stimulation [1]: 11.8%
viability decrease [2]: 5.9%
tube area decrease [3]: 16.1%
GLP1 secretion stimulation [4]: 8.3%
inhibition of viability [5]: 3.6%
viability decrease (inhibition) [6]: 26.9%
viability decrease (inhibition) [7]: -22.2%
inhibition [8]: 7.08%

CC[C@]12CCCN3CCc4c(n(c5ccccc45)C(=O)C1)[C@@H]32
insulin secretion stimulation [1]: 0.1%
viability decrease [2]: -29%
tube area decrease [3]: 100% (active)
GLP1 secretion stimulation [4]: 7.7%
inhibition of viability [5]: 35.7%
viability decrease (inhibition) [6]: 60% (active)
viability decrease (inhibition) [7]: 66.2% (active)
inhibition [8]: -5.24%

CC(=O)OCC(=O)[C@@]1(O)[C@H](OC(C)=O)C[C@H]2[C@@H]3CCC4=CC(=O)C=C[C@]4(C)[C@@]3(F)[C@@H](O)C[C@@]21C
insulin secretion stimulation [1]: 2.1%
viability decrease [2]: -9%
tube area decrease [3]: -8.6%
GLP1 secretion stimulation [4]: 2.4%
inhibition of viability [5]: -8.2%
viability decrease (inhibition) [6]: 18.4%
viability decrease (inhibition) [7]: -14.1%
inhibition [8]: 14.6%

CN1[C@@H]2CC[C@H]1CC(OC(=O)C(O)c1ccccc1)C2 (stereo not given in full)
insulin secretion stimulation [1]: 3.1%
viability decrease [2]: 15%
tube area decrease [3]: -13.1%
GLP1 secretion stimulation [4]: 1%
inhibition of viability [5]: 28%
viability decrease (inhibition) [6]: 22.2%
viability decrease (inhibition) [7]: -0.2%
inhibition [8]: -3.32%

C=CC(N)CCC(=O)O (stereo not given)
insulin secretion stimulation [1]: 1.4%
viability decrease [2]: -25.5%
tube area decrease [3]: -14.9%
GLP1 secretion stimulation [4]: -0.9%
inhibition of viability [5]: 10.9%
viability decrease (inhibition) [6]: -15.3%
viability decrease (inhibition) [7]: -6.8%
inhibition [8]: -0.693%

CC[C@]12CCCN3CCc4c(n(c5ccccc45)[C@@](O)(C(=O)OC)C1)[C@@H]32
insulin secretion stimulation [1]: -1.7%
viability decrease [2]: -2.5%
tube area decrease [3]: 25.6%
GLP1 secretion stimulation [4]: -2.6%
inhibition of viability [5]: -43.9%
viability decrease (inhibition) [6]: 0.1%
viability decrease (inhibition) [7]: -31.5%
inhibition [8]: -2.98%

C[C@]12CC[C@@H]3c4ccc(O)cc4CC[C@H]3[C@@H]1CCC2=O
insulin secretion stimulation [1]: -1.5%
viability decrease [2]: -6%
tube area decrease [3]: 21.8%
GLP1 secretion stimulation [4]: -1.2%
inhibition of viability [5]: -35.2%
viability decrease (inhibition) [6]: 32.8%
viability decrease (inhibition) [7]: -3.45%
inhibition [8]: -17.4%

Nc1cc(-c2ccncc2)c[nH]c1=O
insulin secretion stimulation [1]: 0.4%
viability decrease [2]: -33.1%
tube area decrease [3]: -25.6%
GLP1 secretion stimulation [4]: 0%
inhibition of viability [5]: -3.67%
viability decrease (inhibition) [6]: 15%
viability decrease (inhibition) [7]: -7.5%
inhibition [8]: -7.06%

COc1cc(N)c(Cl)cc1C(=O)NC1CCN(Cc2ccccc2)CC1
insulin secretion stimulation [1]: 9.3%
viability decrease [2]: -6.7%
tube area decrease [3]: 5.3%
GLP1 secretion stimulation [4]: -0.7%
inhibition of viability [5]: 38.2%
viability decrease (inhibition) [6]: 26.2%
viability decrease (inhibition) [7]: 6.4%
inhibition [8]: -7.99%

Source: PubChem BioAssay
